{"source": "ChEMBL document CHEMBL1961873", "about": "“Compounds: GSK PKIS; Assays: Nanosyn kinase panel” (2012);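 further: values are averaged percent inhibition of HCK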", "data": [{"target": "Tyrosine-protein kinase HCK (Homo sapiens) (UniProt P08631)", "sequence (P08631 2-526 limits assumed)": "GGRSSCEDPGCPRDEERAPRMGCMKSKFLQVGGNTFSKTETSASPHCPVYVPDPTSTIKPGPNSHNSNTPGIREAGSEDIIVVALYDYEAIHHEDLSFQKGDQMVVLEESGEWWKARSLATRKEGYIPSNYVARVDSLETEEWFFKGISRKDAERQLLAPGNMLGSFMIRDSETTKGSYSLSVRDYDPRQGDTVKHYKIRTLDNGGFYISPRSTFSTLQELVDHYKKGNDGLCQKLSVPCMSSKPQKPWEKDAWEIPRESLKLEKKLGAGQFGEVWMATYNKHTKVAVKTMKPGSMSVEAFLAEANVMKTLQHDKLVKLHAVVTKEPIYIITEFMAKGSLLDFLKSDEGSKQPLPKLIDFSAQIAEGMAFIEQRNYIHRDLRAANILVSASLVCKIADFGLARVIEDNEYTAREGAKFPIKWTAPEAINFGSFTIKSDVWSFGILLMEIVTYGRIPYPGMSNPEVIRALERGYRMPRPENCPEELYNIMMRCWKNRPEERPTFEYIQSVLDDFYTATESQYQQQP", "conditions": "at 1 µM", "units": {"inhibition": "%"}, "values": [{"compound": "N#Cc1c(NC(=O)c2cccc3ccccc23)sc2c1CCCC2", "inhibition": 6.4}, {"compound": "CCn1c(-c2nonc2N)nc2cncc(C(=O)N3CCNCC3)c21", "inhibition": 9.25}, {"compound": "NS(=O)(=O)c1cccc(-c2ccc3c(NC(=O)C4CC4)n[nH]c3c2)c1", "inhibition": 1.86}, {"compound": "CC1=C(C(=O)Nc2ccc3[nH]ncc3c2)C(c2ccc3ccccc3c2)CC(=O)N1", "note": "(centres undefined)", "inhibition": 17.9}, {"compound": "Cc1nnc(-c2ccc(C)c(-c3ccc(C(=O)Nc4cccc(C#N)c4)cc3)c2)o1", "inhibition": 5.14}, {"compound": "Cc1nn(C)c2cc(N(C)c3ccnc(Nc4cccc(S(N)(=O)=O)c4)n3)ccc12", "inhibition": 50.2}, {"compound": "CS(=O)(=O)CCN(CC#N)Cc1ccc(-c2ccc3ncnc(Nc4ccc(OCc5cccc(F)c5)c(Cl)c4)c3c2)o1", "inhibition": 3.04}, {"compound": "NC(=O)c1cccc(Nc2nccc(Nc3cccc4[nH]ncc34)n2)c1", "inhibition": 84.6}, {"compound": "COc1cc2ncn(-c3cc(OCc4ccccc4Cl)c(C(N)=O)s3)c2cc1OC", "inhibition": 27.1}, {"compound": "Cc1cccc(-c2n[nH]cc2-c2ccc3ncccc3n2)n1", "inhibition": 5.58}, {"compound": "CCn1c(-c2nonc2N)nc2ccncc21", "inhibition": 3.12}, {"compound": "COc1cc2ncn(-c3cc(OCc4ccccc4C(F)(F)F)c(C(N)=O)s3)c2cc1OC", "inhibition": 29.2}, {"compound": "NCc1ccc(-c2nc(-c3ccc(Cl)c(O)c3)c(-c3ccncc3)[nH]2)cc1", "inhibition": 55.1}, {"compound": "CCN1CCC(CC(=O)Nc2n[nH]c3nc(-c4cccs4)c(Br)cc23)CC1", "inhibition": 0.93}, {"compound": "Nc1nc(-c2ccc3c(c2)C(=Cc2cc(Br)c(O)c(Br)c2)C(=O)N3)cs1", "inhibition": 7.14}, {"compound": "COc1ccc(-c2nn3ncccc3c2-c2ccnc(Nc3ccc(Cl)c(C(F)(F)F)c3)n2)cc1", "inhibition": 4.58}, {"compound": "COc1ccc(COc2ccc(Cc3cnc(N)nc3N)cc2OC)cc1", "inhibition": 3.12}, {"compound": "[O-][S+]1CCN(Cc2ccc(-c3ccc4ncnc(Nc5ccc(OCc6ccccc6)c(F)c5)c4c3)o2)CC1", "inhibition": 7.23}, {"compound": "CC(C)=Cc1cccc2c1/C(=N/Nc1ccc(S(N)(=O)=O)cc1)C(=O)N2", "inhibition": 21.4}, {"compound": "Nc1ncnc2occ(-c3ccc(NC(=O)Nc4cc(C(F)(F)F)cc(C(F)(F)F)c4)cc3)c12", "inhibition": 27.1}, {"compound": "COc1cc(C)c(NC(=O)CN(C)C)cc1Nc1nc(Nc2cccc(F)c2C(N)=O)c2cc[nH]c2n1", "inhibition": 3.71}, {"compound": "COC(=O)Nc1nc2cc(Oc3ccc(NC(=O)Nc4cccc(C(=O)O)c4)cc3)ccc2[nH]1", "inhibition": 3.15}, {"compound": "CS(=O)(=O)Nc1ccc(N/C=C2\\C(=O)Nc3ccccc32)cc1", "inhibition": 14.1}, {"compound": "CC(=O)Nc1cccc(C#Cc2cncnc2Nc2ccc(OCc3cccc(F)c3)c(Cl)c2)n1", "inhibition": 2.4}, {"compound": "CN(C)c1cc2c(Nc3ccc4nc(Cc5ccccc5)[nH]c4c3)ncnc2cn1", "inhibition": 30.6}, {"compound": "COc1ccc(-c2ccncc2)cc1C(N)=O", "inhibition": 9.92}, {"compound": "O=C(Nc1n[nH]c2nc(-c3ccco3)c(Br)cc12)C1CC1", "inhibition": 9.03}, {"compound": "CS(=O)(=O)CCNCc1ccc(-c2ccc3ncnc(Nc4ccc(OCc5cccc(F)c5)c(C(F)(F)F)c4)c3c2)o1", "inhibition": 4.98}, {"compound": "CCn1c(-c2nonc2N)nc2c(C#CC(C)(C)O)nc(CN3CCCC3)cc21", "inhibition": 2.1}, {"compound": "CCn1c(-c2nonc2N)nc2c(N3CCCC3)nccc21", "inhibition": 2.43}, {"compound": "CCc1cccc(NC(=O)Nc2ccc(Oc3ccc4nc(NC(=O)OC)[nH]c4c3)cc2)c1", "inhibition": 7.28}, {"compound": "O=C1Nc2ccc(C(=O)c3ccco3)cc2C1=Cc1cc(Cl)c(O)c(Cl)c1", "inhibition": 17.4}, {"compound": "CS(=O)(=O)CCNCc1nc(-c2ccc3ncnc(Nc4ccc(F)c(Cl)c4)c3c2)cs1", "inhibition": 13.4}, {"compound": "Fc1cccc(COc2ccc(Nc3ncnc4cc(-c5ccc[nH]5)sc34)cc2Cl)c1", "inhibition": 9.04}]}]}
